The panel holds about 83,000 compounds, 20% with a hit somewhere; the sample as a whole holds those more often.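 Step 1: grow cells in 96-well plates. Step 2: add test compound at a single concentration. Step 3: incubate 48 h. Step 4: record percent growth.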 Active and inactive are the calls of the source. The calls were made as follows: active = growth percent below 10; inactive = the rest.

This experiment relates to RXF 393 renal. Description: NCI-60 one-dose screen, 48 h (100 = growth as untreated, 0 = no growth, -100 = all killed). Particulars: 10 µM unless noted.
Consider `COc1ccc2ncccc2c1Cc1c(OC)ccc2ncccc12`, for which the growth was 82.1% (inactive).
The value for `COc1cc(C2CC(C3C(=O)N(C)C(=O)N(C)C3=O)=NN2c2cc(Cl)cc(Cl)c2)cc(OC)c1OC` (centres undefined) was 99.3% (inactive).
With `Cc1sc2nc(NCc3ccccc3)[nH]c(=O)c2c1C` the figure was 69% (inactive); with `Cc1cc2c(cc1C)[n+](Cc1ccc3ccccc3n1)cn2Cc1ccc2ccccc2n1`, -6.38% (active).
With `COc1cc(/C=C2\CN(S(=O)(=O)c3ccc(C)cc3)C/C(=C\c3cc(CN4CCOCC4)c(O)c(OC)c3)C2=O)cc(CN2CCOCC2)c1O` the figure was -87.3% (active); with `O=C1NCCc2c1noc2-c1ccccc1`, 105% (inactive).
Take `C[C@]12CCC(=O)C=C1CC[C@H]1[C@@H]3C[C@@H](O)[C@](O)(C(=O)CO)[C@@]3(C)C[C@H](O)[C@@]12F`: the growth was 137% (inactive).
Take `C/C(=C\CCc1ccsc1)CC/C=C(\C)CCCN1CCSCC1`: the growth is 98.1% (inactive).
On to `COC(=O)Nc1ccc2ccc3c(NC(=O)OC)ccc4ccc1c2c43` (tested in a mixture with another compound), for which the growth was 77.6% (inactive).
As to `O=C(Nc1nc2c(C(F)(F)F)cccc2s1)c1cc(Cl)ccc1O`, the growth is -5.36% (active).
With `COc1cc(C2=NN(C=O)C(c3cccc(Nc4ccnc5cc(Cl)ccc45)c3)C2)cc(OC)c1OC` (centres undefined) the figure was 72.2% (inactive); with `COc1cccc(-c2nc(-c3ccc(N)cc3)co2)c1`, 93.2% (inactive).
The value for `C[C@@H]1[C@H]2[C@H](C=C3[C@@H]4CC[C@H]5Cc6nc7c(nc6C[C@]5(C)[C@H]4C[C@@H](O)[C@@]32C)C[C@@H]2CC[C@H]3C4=C[C@@H]5O[C@@]6(CC[C@](C)(CO)O6)[C@@H](C)[C@@]5(O)[C@@]4(C)[C@H](O)C[C@@H]3[C@@]2(C)C7)O[C@]12CCC(C)(C)O2` was -44.4% (active); that for `O=C(CNC(=O)c1cccc2ccccc12)Nc1ccccc1Oc1cccc(O)c1` was -19% [5 µM] (active).
For the compound `CCN(CC)CCNCC(=O)Oc1ccc(/C=C/C(=O)CC(=O)/C=C/c2ccc(OC(=O)CNCCN(CC)CC)c(OC)c2)cc1OC`, the growth was -73% (active).
The value for `COc1ccc(-c2cc(-c3nnc(SCC(=O)Nc4ccc(C(C)=O)cc4)n3-c3ccccc3)c3ccccc3n2)cc1OC` was 115% (inactive); that for `COc1ccc2c(c1)[n+](=O)c(C(=O)/C=C/c1cc(OC)c(OC)c(OC)c1)c(C)n2[O-]` was 48.6% (inactive); that for `COc1ccc(-c2nc3sc4c(c3c(=O)[nH]2)CCCCCC4)cc1` was 28.4% (inactive).
With `CC(=O)Nc1c(Cl)cc2c(c1Cl)Cc1cc([N+](=O)[O-])ccc1-2` the figure was 104% (inactive); with `CCN(CC)CCCCCCCNc1c2ccc(Cl)cc2nc2ccc(OC)cc12`, -70.8% (active); with `COc1cc(/C=C/c2cc(/C=C/c3ccc(O)c(OC)c3)n(C(=O)c3ccc(Cl)cc3)n2)ccc1O`, 15.3% (inactive).
The value for `Cc1n(Cc2ccc3ccccc3c2)c2ccccc2[n+]1Cc1ccc2ccccc2c1` was -88% (active); that for `CCn1cnc(C[C@H](NC(=O)[C@H](CCCCNC(=O)Nc2cc(C(F)(F)F)cc(C(F)(F)F)c2)NC(=O)Nc2cc(C(F)(F)F)cc(C(F)(F)F)c2)C(=O)OC)c1` was -47.2% [100 µM] (active); that for `O=C(Nc1cccc(-n2cc(-c3ccncc3)c(-c3cc(O)cc(Cl)c3)n2)c1)Nc1ccc(Cl)c(Cl)c1` was -70.3% (active).
As to `Oc1ccc(/C=N/Nc2nc3ccccc3s2)c(O)c1`, the growth is 53.9% (inactive).
As to `Cc1csc(C#Cc2cncc(O)c2)n1`, the growth is 69.9% (inactive).
The value for `COc1cc(/C=C/C(=O)CC(=O)/C=C/c2ccc(OC(=O)CCNC34CC5CC(CC(C5)C3)C4)c(OC)c2)ccc1OC(=O)CCNC12CC3CC(CC(C3)C1)C2` was -37.7% (active); that for `N/C(=N\C(N)=N\c1nc2ccccc2s1)c1ccnc(Cl)c1` was -6.26% (active); that for `COc1ccc(NS(=O)(=O)N2CCCCC2)cc1` was 105% (inactive).
The value for `C=C1CCC2C(C)(COC(=O)CC)C(OC(=O)CC)CCC2(C)C1C/C=C1/C(=O)OCC1OC(=O)CC` (centres undefined) was -97.5% (active); that for `Cc1[nH]ccc2cc3nc4ccccc4c3cc12` was 17.5% (inactive); that for `CC(C)=CCCC(C)c1ccc(C)c2c1OCN(CC1CCNCC1)C2` (centres undefined) was 55.2% (inactive).
The value for `COc1ccc2c(c1)sc1nc(-c3ccc(N(C)C)cc3)cn12` was 114% (inactive); that for `COc1cc(/C=C/C(=O)C(C(=O)/C=C/c2ccc(OC(=O)CCNc3nnc(C)s3)c(OC)c2)C(=O)CCNc2nnc(C)s2)ccc1OC(=O)CCNc1nnc(C)s1` was -70.2% (active).

The values are drawn from PubChem BioAssay (NCI).
